Structures are written as SMILES. Whole data set: some 110,000 compounds, median “z-score” near -0.1, cut for the highest 2% near 2. The list comes from a sample in which the highest values are over-represented; it also holds similar structures and randomly drawn compounds. Activity calls are given as the source filed them.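 How the source made its calls: active means z-score in the third read window above 3 or below -3; inactive means the rest.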

The assay deals with Metabotropic glutamate receptor 8 (Rattus norvegicus) (UniProt P70579). The assay is described as follows: rat mGluR8 modulators via GIRK flux, primary screen, cell-based, thallium flux, HTS (AID 488969). To be noted: HEK293 rat mGluR8, GIRK (G protein-gated inwardly rectifying potassium channel) thallium flux, FluoZin2; at 10 µM; stronger effect = higher value; submaximal glutamate (EC20) added with thallium.
Chain of Metabotropic glutamate receptor 8 (Rattus norvegicus) (P70579 whole entry, looked up): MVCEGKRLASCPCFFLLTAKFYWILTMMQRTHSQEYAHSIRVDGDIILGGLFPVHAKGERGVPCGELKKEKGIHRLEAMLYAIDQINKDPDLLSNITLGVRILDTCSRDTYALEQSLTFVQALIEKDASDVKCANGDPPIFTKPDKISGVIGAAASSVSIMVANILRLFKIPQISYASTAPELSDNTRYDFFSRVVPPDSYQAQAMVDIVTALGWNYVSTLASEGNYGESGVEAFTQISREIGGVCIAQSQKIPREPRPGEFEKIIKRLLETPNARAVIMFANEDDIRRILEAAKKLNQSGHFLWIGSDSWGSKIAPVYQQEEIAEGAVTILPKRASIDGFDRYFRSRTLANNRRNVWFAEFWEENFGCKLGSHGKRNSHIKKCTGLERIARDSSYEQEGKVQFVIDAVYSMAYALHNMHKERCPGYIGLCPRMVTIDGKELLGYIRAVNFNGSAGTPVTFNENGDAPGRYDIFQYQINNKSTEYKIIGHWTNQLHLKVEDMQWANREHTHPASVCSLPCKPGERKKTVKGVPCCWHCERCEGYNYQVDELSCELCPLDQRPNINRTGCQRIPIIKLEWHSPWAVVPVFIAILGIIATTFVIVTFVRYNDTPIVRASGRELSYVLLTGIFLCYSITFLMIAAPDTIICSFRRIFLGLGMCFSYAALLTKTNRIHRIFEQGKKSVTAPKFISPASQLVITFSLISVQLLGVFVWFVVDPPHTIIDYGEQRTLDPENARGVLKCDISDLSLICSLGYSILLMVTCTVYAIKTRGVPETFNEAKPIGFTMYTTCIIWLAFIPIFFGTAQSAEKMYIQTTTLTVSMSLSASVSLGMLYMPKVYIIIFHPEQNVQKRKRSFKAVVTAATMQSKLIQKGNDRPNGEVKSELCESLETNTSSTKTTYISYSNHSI
`CCCN(CCC)CCNC(=O)CS(=O)Cc1nc(-c2ccc(C)cc2)oc1C` (stereo not given) showed a z-score of 1.19.
In the case of `CCCCc1nc(NCc2ccccc2)c(C#N)c2c1COC(C)(C)C2` it was 0.531.
As for `COc1ccc(CCCC(=O)Nc2ccccc2F)cc1`, the z-score turned out to be 0.0152.
The figure for `C/C(=N\NC(=O)c1ccc(OC2CCCC2)cc1)c1ccc(C)s1` is 1.05; for `CCN(CC)CCNC(=O)c1ccc(N2CCCCC2)c(NS(=O)(=O)c2ccc(C)cc2)c1` it is 2.96.
In the case of `COc1cccc(CNC(=O)Cc2nc3nc(C)cc(C)n3n2)c1` it was -0.187.
With `CCCCCCCC(=O)NNC(=O)c1ccc([N+](=O)[O-])cc1`, the z-score is -0.209.
The compound `C=CCn1c(N)c(C(=O)Nc2ccccc2OC)sc1=S` showed a z-score of 0.333.
In the case of `Cc1cc2cc3c(cc2nc1SCc1ccc(C(=O)O)cc1)OCCO3` it was -0.554; in that of `CSc1nnc2n(Cc3ccccc3)c(=O)c3c4c(sc3n12)COC(C(C)C)C4` (stereo not given), -0.311; in that of `C=CCNC(=S)N1CCN(c2ccc([N+](=O)[O-])cc2)CC1`, 2.09.
In the case of `O=C(c1cc2ccccc2c(=O)o1)N1CCCC1` it was 0.79.
The compound `Cc1cccc(NC(=O)CSc2nsc(SCC(=O)Nc3cccc(C)c3)c2C#N)c1` came in with a z-score of -0.0761.
Compound `COc1ccc(C2C(C(=O)Nc3cccc(C)n3)c3ccccc3C(=O)N2C)cc1OC` (stereo not given) yielded a z-score of -0.119.
`CCCCNC(=O)C(=O)N/N=C/c1cccc(Br)c1`: the z-score amounted to 0.475.
In the case of `Cc1cc(C)n(S(=O)(=O)c2ccc(C(C)(C)C)cc2)n1` it was -1.41; in that of `CN1CCN(C(=O)Nc2cccc3ccccc23)CC1`, 3.3 (active); in that of `CC(=O)C1=C(c2ccccc2)OC(N)=C(C#N)C1c1ccc(O)cc1` (stereo not given), -0.487.
Take `O=C(CSc1nc(O)cc(=O)n1-c1ccccc1)N1CCCCC1`: the z-score is 4.46 (active).
The figure for `COC(=O)C(C)Sc1nnc(-c2ccncc2)o1` (stereo not given) is -0.297; for `COC(=O)Nc1snnc1C` it is -0.189; for `Cc1ccc2cc(C3CC(c4ccco4)=NN3S(=O)(=O)c3ccccc3)c(Cl)nc2c1` (stereo not given) it is 0.136.
In the case of `Cc1ccccc1NC(=O)c1cn(-c2ccccc2)nc1-c1ccccc1` it was 0.316; in that of `CC1(C)C2CC=C(/C=N/NC(=O)c3ccc(Cl)cc3)C1C2` (stereo not given), 0.355; in that of `CCOC(=O)CSc1n[nH]c(NC(=O)c2cccc(C(F)(F)F)c2)n1`, -0.122.
`Cc1cccc(C(=O)N2c3ccccc3C(=O)OC2c2ccc3c(c2)OCO3)c1` (stereo not given) yielded a z-score of -0.842.
Regarding `Nc1ccccc1C(=O)NNc1ncc(C(F)(F)F)cc1Cl`, the z-score is 0.251.
In the case of `CCN(CC)CC(O)COCCC12CC3CC(CC(C3)C1)C2` (stereo not given) it was 3.04 (active); in that of `COc1ccc(OC)c(NC(=O)CSCc2cnn(-c3ccccc3)c2-n2cccc2)c1`, 0.126.
In the case of `O=C(Cn1nnc(-c2ccccc2F)n1)Nc1ccc2c(c1)OCO2`, the z-score was 2.41.
The figure for `O=[N+]([O-])c1cc(F)c(N2CCCCC2)cc1N1CCOCC1` is -0.193; for `N=C1S/C(=C\c2cn[nH]c2-c2ccc(F)cc2)C(=O)N1c1ccccc1F` it is 0.348.
`Cc1csc(NC(=O)CSc2nc3ccccc3s2)n1` had a z-score of -0.293.
The figure for `CCOC(=O)CCCCC(=O)c1[nH]c(=O)[nH]c1CSCCO` is 0.565; for `CC(C)=CC(=O)Nc1nnc(-c2ccccc2)s1` it is -0.169; for `COCCCNCCCCOc1cccc(Br)c1` it is 0.266.
In the case of `CCN1CCN(C(=S)NCc2ccc(C)cc2)CC1` it was 0.0391; in that of `Cc1ccc(NC(=O)COC(=O)C2CC3C=CC2C3)cc1S(=O)(=O)N1CCCCC1` (stereo not given), 2.02.
`c1ccc(OCCSc2nc3ccccc3[nH]2)cc1` gave a z-score of 2.69.
In the case of `COc1ccc(OC)c(CCNC(=O)Cn2sc3nc(C)cc(C)c3c2=O)c1`, the z-score worked out at 2.22.
`CN(C)/C=N/C(=S)Nc1ccccc1F` came in with a z-score of 0.0261.
Take `CCC(C)c1ccc(NC(=S)Nc2ccc(OC)cc2)cc1` (stereo not given): the z-score is 0.436.
In the case of `CCOc1ccc(-n2c(Cc3cc(=O)[nH]c(=O)[nH]3)nnc2SC(C)C(=O)OC)cc1` (stereo not given) it was 12.7 (active); in that of `CCN(CC)S(=O)(=O)c1ccc(NC(=O)c2ccc(NS(C)(=O)=O)cc2)cc1`, 1.67; in that of `COc1cccc(C(c2nnnn2CCc2ccccc2)N2CCN(c3ccccc3)CC2)c1OC` (stereo not given), -0.689.
Regarding `COc1ccccc1NC(=O)Cc1c(F)cccc1Cl`, the z-score was -0.193.
The figure for `CC(C)(CNC(=O)/C=C/c1ccc(F)cc1)CNC(=O)/C=C/c1ccc(F)cc1` is -0.186; for `O=C(NCc1cccnc1)c1ccccc1[N+](=O)[O-]` it is -0.0931.
The figure for `COc1cccc(C(=O)OCc2ccccc2C#N)c1O` is -0.163.
The figure for `CC1(C)CN=C(N2CCN(c3ncnc4sc5c(c34)CCCC5)CC2)S1` is 5.02 (active); for `CCOC(=O)c1c(NS(=O)(=O)Cc2ccccc2)sc2c1CCCC2` it is 17.1 (active).
Turning to `O=C(NC(=S)Nc1ccccc1N1CCOCC1)c1sc2ccccc2c1Cl`, the z-score was 1.18.
The figure for `O=C(COC(=O)C12CC3CC(CC(C3)C1)C2)Nc1nc2c(F)c(F)c(F)cc2s1` is -0.635; for `COc1ccccc1/C=C/C=N/N1CCN(Cc2cccc3ccccc23)CC1` it is -0.494.
The figure for `Cn1nnnc1SCC(=O)NC1CCCCC1` is -0.00615; for `CCCCN(CCCC)CC(O)CN(c1cc([N+](=O)[O-])ccc1OC)S(=O)(=O)c1ccccc1` (stereo not given) it is 0.91; for `Cc1ccc(C(=O)NC(=S)Nc2ccc(NC(=O)c3cccc(Cl)c3)cc2)cc1` it is -0.278.
For the compound `Cc1cc(N/C=C\c2nnnn2-c2ccccc2)no1`, the z-score is -0.374.
The figure for `Cc1cc(C)c2nc(NC(=O)c3cccc(S(=O)(=O)N4CCc5ccccc54)c3)sc2c1` is -0.315; for `Cc1ccc(NC(=O)N2CCC(C(=O)NCc3ccc(F)cc3)CC2)cc1` it is 2.21; for `O=C(CNC(=O)C12CC3CC(CC(C3)C1)C2)N1CCN(S(=O)(=O)c2cccs2)CC1` it is -0.178.
Regarding `CC(C)OCCCNC(=O)c1ccc(Br)cc1`, the z-score was 0.954.
In the case of `CC(NS(=O)(=O)c1ccc(CCC(=O)NCc2cccnc2)cc1)c1ccccc1` (stereo not given) it was 0.0386.
The figure for `CC(=C/C(=O)O)/C=C/c1cccs1` is -0.429.
In the case of `COc1cc(NC(=O)c2ccc(-c3ccc(Br)cc3)o2)ccc1NC(=O)C(C)C` it was 0.116; in that of `CCCCn1nnnc1SCC(=O)c1cc(Cl)ccc1OC`, -1.36.
`CCCCC(=O)Nc1ccc(C(=O)NNC(=O)c2ccc(C)c(Br)c2)cc1` yielded a z-score of -0.00519.
`CCOC(=O)c1c(NC(=O)c2cccs2)sc(CC)c1-c1cccs1` showed a z-score of -0.275.
The figure for `CCc1ccccc1NC(=O)C(C#N)Cc1cccnc1` (stereo not given) is 0.345; for `Cc1ccc(OC(=O)CCc2c(C)nc3ncnn3c2C)cc1` it is -0.382.
In turn, `CCc1cccc(C)c1NC(=O)CCCC(=O)O` returned a z-score of 0.0858.
`Cc1cccc(-c2cc3nc4c(c(N5CCC6(CC5)OCCO6)n3n2)CCCC4)c1` yielded a z-score of 0.391.
The figure for `CCOc1cc(C2C(C#N)=C(N)Oc3n[nH]c(C)c32)ccc1OCCN1CCOCC1` (stereo not given) is -0.102.
In the case of `CN1CCN(CCNC(=O)Nc2ccccc2C(F)(F)F)CC1` it was -0.464.
The figure for `Cc1ccc(C(=O)CSc2nnc(-c3ccccc3)o2)cc1` is 0.068.
In turn, `Cc1cccc(NC(=S)NC(=O)CCc2ccccc2)c1` showed a z-score of 2.74.
In the case of `COc1ccc(Nc2cc(C)nc3ccccc23)cc1` it was 2.44.
In turn, `COc1cc2c(C)nc3onc(-c4ccccc4)c3c2cc1OC` showed a z-score of -0.241.
`Cc1cc(C)c2oc(-c3ccc(C)c(NC(=S)NC(=O)/C=C/c4ccco4)c3)nc2c1` showed a z-score of -0.0423.
The figure for `O=C(CSc1ccc(-c2ccco2)nn1)c1ccc(F)cc1` is -0.0218.
`O=C1N=C(N2CCN(c3cccc4ccccc34)CC2)S/C1=C/c1cccs1`: the z-score is -0.0125.
The figure for `CC(=O)c1ccccc1NC(=O)COC(=O)c1ccccc1NC(=O)c1ccccc1` is 0.161; for `CC(C)NC(=O)c1cc2cc(Br)ccc2oc1=O` it is -0.497.
The compound `Cc1ccc(CN=C2Nc3ccccc3CS2)cc1` registered a z-score of -0.225.
In the case of `C=CCN(C)CC/C=C1\c2ccccc2CSc2ccccc21`, the z-score came out at 1.99.
In the case of `O=C(Nc1ccc(F)cc1F)c1ccco1` it was -0.0416.
With `O=C(O)C1CC=CCC1C(=O)Nc1cc(Cl)ccc1Cl` (stereo not given), the z-score was -0.205.
Regarding `CCC(=O)NCCn1c(C)cc2ccccc21`, the z-score worked out at 0.729.
For the compound `COc1cccc2sc(Nc3nc(-c4ccccn4)cs3)nc12`, the z-score was 5.31 (active).
In the case of `COc1ccc(CNC(=S)Nc2ccc(OC)cc2)cc1` it was 0.711; in that of `O=C1CC(c2ccc3c(c2)OCO3)C2=C(CCCC2=O)N1` (stereo not given), -0.2; in that of `CC(=O)c1cnn(-c2cc(Oc3cccc(C)c3)ncn2)c1C`, 2.24.
In the case of `N#CC1=C(S)N=C(N)C(c2nc(-c3ccccc3)cs2)C12CCCC2` (stereo not given) it was 0.271; in that of `CCCc1cc(=O)[nH]c(SCC(=O)NC(=O)OCC)n1`, -0.0127.
The figure for `CCc1ccc(OCC(=O)N/N=C/c2cc([N+](=O)[O-])ccc2N2CCOCC2)cc1` is 0.198.
Take `COC(=O)c1ccccc1NC(=O)c1ccc(COc2ccc3c(c2)CCC3)cc1`: the z-score was -0.271.
With `COc1ccc(C2C(C(N)=O)=C(C)Nc3nc(-c4ccccc4)nn32)cc1OC` (stereo not given), the z-score came to 0.875.
The figure for `Cc1noc(C)c1CSCC(=O)NC1=NCCS1` is -0.333; for `CCN1C(=O)CC(N2CCC(Cc3ccccc3)CC2)C1=O` (stereo not given) it is -0.239; for `CCOC(=O)N1CCC(NC(=O)c2cc3c(=O)n(C)c4ccccc4c3n2C)CC1` it is -0.597.
In the case of `Cc1ccc(C(=O)NC(=S)NNC(=O)c2ccccc2[N+](=O)[O-])cc1` it was 0.414.
In the case of `CCN1CCN(C(=O)c2ccc3c(=O)n(C4CCCC4)c(=S)[nH]c3c2)CC1`, the z-score is 5.09 (active).
As to `COc1ccc(N/C(C)=C2/C(=O)C(=O)N(CCO)C2c2ccc(Br)cc2)cc1` (stereo not given), the z-score was 5.05 (active).
In the case of `CC1CCCC(C)N1CCCNC(=O)c1cc2c(=O)n(C)c3ccccc3c2n1C` (stereo not given) it was 2.79; in that of `Cc1ccc(OCC(=O)N/N=C/c2cn(Cc3ccccc3)c3ccccc23)cc1`, -0.188.
The figure for `CN1CCN(CCCNC(=O)c2ccc(CSCc3cccc(Cl)c3)o2)CC1` is 1.35; for `O=C(NCC(=O)N(Cc1cccs1)C(C(=O)NC1CCCCC1)c1ccco1)c1ccco1` (stereo not given) it is 2.96; for `O=C(O)C1C2C=CC(O2)C1C(=O)Nc1ccc(S(=O)(=O)N2CCc3ccccc32)cc1` (stereo not given) it is -0.0204.
The figure for `Cc1ccc(-c2cc(-c3ccccc3)[nH]c(=S)c2C#N)cc1` is 3.09 (active).
For `CCCCNC(=S)NNC(=O)c1csc(CC)c1`, the z-score is -0.0512.

For the origin of these results see PubChem BioAssay AID488969 (Vanderbilt High Throughput Screening Facility, 2010).
